Data as given in PubChem BioAssay AID1159580 (chemical genetic matrix, 2015).
In all, about 5,500 compounds went through this assay and about 2,000 (36%) were called active. Not shown: some 18% with an inconclusive outcome. Cut-off read from the data, not from the text of the source: active = normalized growth mostly below about 0.91 (no sharp cut-off); inconclusive = no clear call, values can overlap the other calls; inactive = mostly above about 0.92. This is one part of the list.

Experiment: chemical genetic growth profiling, strain panel (AID 1159580);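 note: tested at 20 µM; growth read once vehicle control cultures reached saturation at 30 °C; 1 = growth at the plate median or of vehicle wells; lower values mean less growth of the strain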
Details: growth OD

Measured: normalized growth

CC(=O)Oc1c(C)cccc1C(=O)O
inactive: S. cerevisiae deletion strains, locus YJR043C, strain POL32, hits give low values 1 | S. cerevisiae deletion strains, locus YJR075W, strain HOC1, hits give low values 1.01 | S. cerevisiae deletion strains, locus YKL009W, strain mrt4, hits give low values 0.975 | S. cerevisiae deletion strains, locus YKL068W, hits give low values 0.995 | S. cerevisiae deletion strains, locus YKL085W, strain MDH1 (second series), hits give low values 1 | S. cerevisiae deletion strains, locus YKL085W, strain MDH1, hits give low values 1 | S. cerevisiae deletion strains, locus YKL160W, strain elf1, hits give low values 0.994 | S. cerevisiae deletion strains, locus YKL190W, strain CNB1, hits give low values 1.01 | S. cerevisiae deletion strains, locus YKR001C, strain vps1, hits give low values 1.02 | S. cerevisiae deletion strains, locus YKR026C, strain gcn3, hits give low values 0.986 | S. cerevisiae deletion strains, locus YKR091W, strain srl3, hits give low values 1.02 | S. cerevisiae deletion strains, locus YLL001W, strain dnm1, hits give low values 0.986 | S. cerevisiae deletion strains, locus YLL026W, hits give low values 1.01 | S. cerevisiae deletion strains, locus YLL041C, strain sdh2, hits give low values 0.991 | S. cerevisiae deletion strains, locus YLR027C, strain aat2, hits give low values 0.989 | S. cerevisiae deletion strains, locus YLR039C, strain RIC1, hits give low values 1 | S. cerevisiae deletion strains, locus YLR058C, strain SHM2, hits give low values 1.01 | S. cerevisiae deletion strains, locus YLR102C, strain apc9, hits give low values 1.01 | S. cerevisiae deletion strains, locus YLR221C, strain rsa3, hits give low values 1.02 | S. cerevisiae deletion strains, locus YLR258W, strain gsy2, hits give low values 0.999 | S. cerevisiae deletion strains, locus YLR262C, strain YPT6 (second series), hits give low values 1.03 | S. cerevisiae deletion strains, locus YLR262C, strain YPT6, hits give low values 1.05 | S. cerevisiae deletion strains, locus YLR268W, strain sec22, hits give low values 1.01 | S. cerevisiae deletion strains, locus YLR320W, strain mms22, hits give low values 1.03 | S. cerevisiae deletion strains, locus YLR330W, strain CHS5, hits give low values 1 | S. cerevisiae deletion strains, locus YLR342W, strain FKS1 (second series), hits give low values 1.02 | S. cerevisiae deletion strains, locus YLR342W, strain FKS1, hits give low values 1 | S. cerevisiae deletion strains, locus YLR357W, strain rsc2, hits give low values 1.04 | S. cerevisiae deletion strains, locus YLR370C, strain arc18, hits give low values 0.992 | S. cerevisiae deletion strains, locus YLR371W, strain rom2, hits give low values 1.01 | S. cerevisiae deletion strains, locus YLR384C, strain iki3, hits give low values 1.01 | S. cerevisiae deletion strains, locus YLR418C, strain cdc73, hits give low values 1.03 | S. cerevisiae deletion strains, locus YML016C, strain PPZ1, hits give low values 1.02 | S. cerevisiae deletion strains, locus YML032C, strain rad52, hits give low values 1.02 | S. cerevisiae deletion strains, locus YML120C, strain ndi1, hits give low values 1.02 | S. cerevisiae deletion strains, locus YML124C, strain tub3, hits give low values 1.01 | S. cerevisiae deletion strains, locus YMR058W, strain fet3, hits give low values 1.02 | S. cerevisiae deletion strains, locus YMR078C, strain ctf18, hits give low values 1.02 | S. cerevisiae deletion strains, locus YMR125W, strain sto1, hits give low values 1 | S. cerevisiae deletion strains, locus YMR129W, hits give low values 1.02 | S. cerevisiae deletion strains, locus YMR205C, strain PFK2, hits give low values 0.986 | S. cerevisiae deletion strains, locus YMR223W, strain ubp8, hits give low values 1.01 | S. cerevisiae deletion strains, locus YMR231W, strain pep5, hits give low values 1.01 | S. cerevisiae deletion strains, locus YMR263W, strain SAP30, hits give low values 1.01 | S. cerevisiae deletion strains, locus YMR307W, strain GAS1, hits give low values 1.05 | S. cerevisiae deletion strains, locus YNL067W, strain RPL9B, hits give low values 1.01 | S. cerevisiae deletion strains, locus YNL071W, strain lat1, hits give low values 1.02 | S. cerevisiae deletion strains, locus YNL128W, strain TEP1, hits give low values 1.01 | S. cerevisiae deletion strains, locus YNL153C, strain GIM3, hits give low values 1.01 | S. cerevisiae deletion strains, locus YNL209W, strain ssb2, hits give low values 1.01 | S. cerevisiae deletion strains, locus YNL233W, strain BNI4, hits give low values 1.01 | S. cerevisiae deletion strains, locus YNL248C, strain rpa49, hits give low values 1.01 | S. cerevisiae deletion strains, locus YNL250W, strain rad50, hits give low values 1.02 | S. cerevisiae deletion strains, locus YNL271C, strain bni1, hits give low values 1.01 | S. cerevisiae deletion strains, locus YNL298W, strain CLA4, hits give low values 0.987 | S. cerevisiae deletion strains, locus YNL307C, strain MCK1, hits give low values 1.02 | S. cerevisiae deletion strains, locus YNL322C, strain KRE1 (second series), hits give low values 1.01 | S. cerevisiae deletion strains, locus YNL322C, strain KRE1, hits give low values 1.01 | S. cerevisiae deletion strains, locus YNR049C, strain mso1, hits give low values 0.978 | S. cerevisiae deletion strains, locus YNR052C, strain pop2, hits give low values 1.01 | S. cerevisiae deletion strains, locus YOL006C, strain TOP1, hits give low values 1.02 | S. cerevisiae deletion strains, locus YOL012C, strain htz1 1.54 | S. cerevisiae deletion strains, locus YOL147C, strain pex11, hits give low values 1.01 | S. cerevisiae deletion strains, locus YOR001W, strain rrp6, hits give low values 1.01 | S. cerevisiae deletion strains, locus YOR061W, strain CKA2, hits give low values 1 | S. cerevisiae deletion strains, locus YOR069W, strain VPS5, hits give low values 1.01 | S. cerevisiae deletion strains, locus YOR070C, strain gyp1, hits give low values 0.99 | S. cerevisiae deletion strains, locus YOR080W, strain dia2, hits give low values 0.999 | S. cerevisiae deletion strains, locus YOR083W, strain WHI5, hits give low values 1.01 | S. cerevisiae deletion strains, locus YOR106W, strain vam3, hits give low values 1.01 | S. cerevisiae deletion strains, locus YOR136W, strain idh2, hits give low values 1.02 | S. cerevisiae deletion strains, locus YOR144C, strain elg1, hits give low values 1.02 | S. cerevisiae deletion strains, locus YOR184W, strain ser1, hits give low values 1.01 | S. cerevisiae deletion strains, locus YOR265W, strain rbl2, hits give low values 0.993 | S. cerevisiae deletion strains, locus YOR270C, strain vph1, hits give low values 1.06 | S. cerevisiae deletion strains, locus YOR290C, strain snf2, hits give low values 0.99 | S. cerevisiae deletion strains, locus YOR316C, strain cot1, hits give low values 1.02 | S. cerevisiae deletion strains, locus YPL051W, strain arl3, hits give low values 1 | S. cerevisiae deletion strains, locus YPL055C, strain LGE1, hits give low values 1.03 | S. cerevisiae deletion strains, locus YPL078C, strain atp4, hits give low values 1.02 | S. cerevisiae deletion strains, locus YPL106C, strain sse1, hits give low values 1.06 | S. cerevisiae deletion strains, locus YPL240C, strain hsp82, hits give low values 0.973 | S. cerevisiae deletion strains, locus YPL241C, strain CIN2, hits give low values 0.986 | S. cerevisiae deletion strains, locus YPR119W, strain clb2, hits give low values 1 | S. cerevisiae deletion strains, locus YPR141C, strain kar3, hits give low values 1 | S. cerevisiae deletion strains, locus YPR163C, strain tif3, hits give low values 1.01 | S. cerevisiae deletion strains, locus YPR167C, strain met16, hits give low values 1.01 | S. cerevisiae deletion strains, strain wtn01, hits give low values 1 | S. cerevisiae strains, strain wild type, hits give low values 0.993
